Assay results as given in paper PMC10163288.
The list is a sample of the results. No count for the full screen is at hand.

B1: il2ra_site2_2erj_normal_mot_HHH_b1_08185_000000063_0001_41_55_H_._HHH_b1_04971_af2_0001_0000600015_0000001_0 (protein)
chain: SSSSSDSAEEALELAKEAYEKGDRSEVELILRYLELSLEDANDPRVEEAYELVEELLEELSSSSS
B2: il2ra_site2_3nfp_normal_mot_HHH_b1_01086_000000225_0001_20_36_H_._HHH_b2_03611_0001_0000300035_0000001_0 (protein)
chain: SSSSSEAEEELERLLRELEELLKRDPEEAHRLSARALNLAYEARDFEIFARLADISFALASSSSS
B3: il2ra_site1_3nfp_sap_16_mot_5dea99290cf7e133ebc5b763b21a7a39_0001_000000141_0001_34_49_H_._ems_3hC_617_0002_0001_0000300017_0000001_0_0001 (protein)
chain: NDKIAERLVRQAVEQNSPRILKKILEDLERVLGDPEEARERLRELLELVLGDPEEVERLLELAEE
B4: il2ra_site1_3nfp_sap_8_mot_93ec910cbd4ebb8dd092c1ac1e61ab37_0001_1_af2_000000101_0001_16_31_H_._22fa1065b69cf192845a0250a7ccff51_0001_1_0001_0000400021_0000001_ … (protein)
chain: SSSSDSVEWLQEMIERAFENNDRRQLRVLIKILEKAAEQFGDPEVEKLLEEAERLLEELNSSSSS
B5: il2ra_site1_3nfp_normal_mot_HHH_b2_04366_af2_000000103_0001_1_19_H_._d3e5e791db42274430e6ef9f54efc4f5_0001_af2_0001_0000100007_0000001_0_af2pred_0001_af2pred_sw … (protein)
chain: SAKEISELLREAARKDPEVSELLWEALRLFVKNEEEALRLLEELLKELGDPLVEEVLRLLEELAK
B6: il2ra_site1_1z92_sap_8_mot_a31c9f16200a66e5ad31ddff700483a3_0001_1_000000069_0001_19_32_H_._HHH_b1_03395_0001_0000300021_0000001_0_0001_af2pred_0001_af2pred_1 (protein)
chain: PEELAEEARELLENGNPEEARKVLEKLAKELGTEEAFKLDLERAERFTGNPEVALKALIAALARH
B7: il2ra_site2_2erj_normal_mot_HHH_b1_06697_000000025_0001_41_54_H_._HHH_b2_03722_0001_0000300007_0000001_0_af2pred_0001_1_af2pred_swapped (protein)
chain: SSSSSDKEEVEERVREILEEAEQVRDPREALKILEKADRLASENNNEEALELIHEVLQRLSSSSS
B8: il2ra_site2_3nfp_sap_15_mot_HHH_b1_07089_af2_000000257_0001_1_17_H_._51cc31007119fa75359d0ea3f4aa2c22_0001_1_0001_0000100009_0000001_0_0001 (protein)
chain: SSSSSAAEDSVHVLKRELEELGDRESIEELERLLEEIKEHNDPRLLLELYALLLRLYEESSSSSS
B9: il2ra_site1_1z92_sap_21_mot_35b94aac26684153dbcc4bf06a514b74_0001_1_000000068_0001_35_49_H_._HEEHE_2006_af2_0001_0000400023_0000001_0_0001_af2pred_0001_af2pred (protein)
chain: SSSSDEEEAAEEIVREVVEKLGLSEEDREALERDAEQSLRRGISERSVKQALEKAAKRERSSSSS
B10: il2ra_site1_1z92_sap_11_mot_HHH_b2_00249_af2_000000052_0001_39_52_H_._HHH_b2_00616_af2_0001_0000400013_0000001_1_0001_af2pred_0001_af2pred (protein)
chain: SSSSSEKRKEALELFEEANELFKRGNDEEAQELLRRALELAEEAGNRVLARAIEQALEDAESSSS

molecular target: il2ra, P01589; test: yeast display titration
Sequence (P01589 whole entry): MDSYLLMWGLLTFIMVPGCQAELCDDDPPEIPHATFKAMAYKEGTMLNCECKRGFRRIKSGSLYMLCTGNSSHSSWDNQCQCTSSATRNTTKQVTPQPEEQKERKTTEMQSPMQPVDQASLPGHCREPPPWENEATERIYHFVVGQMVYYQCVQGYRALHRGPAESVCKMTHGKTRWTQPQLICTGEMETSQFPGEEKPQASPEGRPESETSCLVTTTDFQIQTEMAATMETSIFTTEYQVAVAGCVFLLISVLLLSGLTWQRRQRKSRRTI

Apparent Kd, inactive:
B1 no binding seen
B2 no binding seen
B3 no binding seen
B4 no binding seen
B5 no binding seen
B6 no binding seen
B7 no binding seen
B8 no binding seen
B9 no binding seen
B10 no binding seen
